Assay outcomes from PubChem.
GPT2 inhibitor: inhibitors of human GPT2 alanine aminotransferase. Potency, µM (top dose mostly 57.7 µM), for inactives: top-dose activity change, negative = inhibition, actives largely listed as inhibitors. Recombinant GPT2, coupled pyruvate oxidase/HRP Amplex Red fluorescence. 0.25% of 100,000 active. Q8TD30; further: on the % scale 0 is the no-effect control and ±100 the full control effect; nearly all actives have a fitted effect of over 60% in size
Target sequence (Q8TD30 whole entry, looked up): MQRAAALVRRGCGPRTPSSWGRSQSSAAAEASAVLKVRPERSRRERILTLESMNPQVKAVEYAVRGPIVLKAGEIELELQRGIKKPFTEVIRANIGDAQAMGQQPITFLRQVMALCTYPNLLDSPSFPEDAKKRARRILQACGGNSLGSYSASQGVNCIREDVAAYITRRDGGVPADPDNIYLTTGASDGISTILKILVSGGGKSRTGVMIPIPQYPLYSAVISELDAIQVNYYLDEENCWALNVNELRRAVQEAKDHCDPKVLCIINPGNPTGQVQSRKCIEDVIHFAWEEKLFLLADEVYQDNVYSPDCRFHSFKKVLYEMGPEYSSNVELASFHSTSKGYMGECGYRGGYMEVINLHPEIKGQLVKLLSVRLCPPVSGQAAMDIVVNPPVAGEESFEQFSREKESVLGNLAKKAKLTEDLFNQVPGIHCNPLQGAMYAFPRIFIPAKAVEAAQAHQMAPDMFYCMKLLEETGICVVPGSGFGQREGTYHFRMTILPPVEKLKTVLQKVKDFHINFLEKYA
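Inhibition is scored from Amplex Red fluorescence generated when pyruvate oxidase and HRP act on pyruvate released by GPT2. Reactions contain 10ng/uL enzyme, 250uM a-KG and 2mM L-alanine and run 30 min at room temperature.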
hNpr1 antagonist: human Npr1 receptor antagonism | HEK293 hNpr1 GloSensor cGMP, ANP-stimulated luminescence | Potency, µM (series often up to 46.3 µM), for inactives: at the highest dose activity change, negative = inhibition, actives largely listed as inhibitors | 1.6% of 76,000 active | AID 1347048; calls by dose curve; further: on the % scale 0 is the no-effect control and ±100 the full control effect; nearly all actives have a fitted effect of over 60% in size
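Compound pre-incubated 30 min at room temperature on GloSensor-loaded HEK293 cells stably carrying hNpr1 and the pGS-40F cGMP biosensor. Stimulation uses hNppA at 0.1 nM final; luminescence is taken at baseline and 20 min post-agonist.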
HEK293 tox: kills HEK 293 cells; Potency, µM (highest dose often 115 µM), for the others: at the top dose activity change, negative = cytotoxicity, actives largely listed as inhibitors; AID 1345083; 6.6% of 94,000 active; HEK 293 viability, ATP luminescence (CellTiter-Glo), 48-72 h; further: on the % scale 0 is the no-effect control and ±100 the full control effect; nearly all actives have a fitted effect of over 60% in size
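Luminescence from cellular ATP, measured with CellTiter-Glo, indicates HEK 293 viability. Cells plated at 250 cells/well are treated with compound for 48 or 72 hr at 37 degree Celsius before reagent addition.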
Luciferase inh: Photinus pyralis luciferase inhibition; Potency, µM (titrated, usually from 115 µM), actives largely listed as inhibitors; purified P. pyralis luciferase, luminescence, biochemical; P08659; 2.5% of 76,000 active; further: on the % scale 0 is the no-effect control and ±100 the full control effect; nearly all actives have a fitted effect of over 65% in size
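Inhibitors were tested against purified firefly luciferase in a biochemical, low-substrate format (both substrates at 10uM) and luminescence measured with a CCD imager.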
3T3 cytotox: NIH 3T3 cell cytotoxicity | NIH 3T3 viability, CellTiter-Glo ATP luminescence, 48-72 h | Potency, µM (series often up to 96.7 µM), without a hit: at the highest dose activity change, negative = cytotoxicity, hits mostly inhibitors | 4.3% of 94,000 active | AID 1345082; further: on the % scale 0 is the no-effect control and ±100 the full control effect; nearly all actives have a fitted effect of over 55% in size
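First NIH 3T3 cells are plated at 400 cells/well; next compound is pinned in; then plates incubate 48 or 72 hr at 37 °C; finally CellTiter-Glo is added and luminescence read after 10 min.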
Npr1 antag conf: confirmation of human Npr1 natriuretic peptide receptor antagonists; shares compounds with hNpr1 antagonist; HEK293 hNpr1 cGMP GloSensor luminescence, ANP-stimulated; Potency, µM (series often up to 57.6 µM), without a hit: at the top dose activity change, negative = inhibition, most hits filed as inhibitors; 76% of 1,400 active; calls by dose curve; further: nearly all actives have a fitted effect of over 70% in size
Npr2 selectivity: selectivity test of Npr1 antagonists against human Npr2 | HEK293 hNpr2 GloSensor cGMP luminescence, CNP-stimulated | 67% of 1,400 active | Potency, µM (top dose mostly 57.6 µM), inactives show top-dose activity change, negative = inhibition, actives largely listed as inhibitors | shares compounds with hNpr1 antagonist; calls by dose curve; further: nearly all actives have a fitted effect of over 70% in size
FLuc inh counter: FLuc enzyme inhibition, Npr1 counter-screen; shares compounds with hNpr1 antagonist; Potency, µM (series often up to 57.6 µM), inactives show top-dose activity change, negative = inhibition, most hits filed as inhibitors; 0.7% of 1,400 active; purified FLuc enzyme, luminescence, Km substrate; further: 0% is about no effect
GloSensor ctrl: reduces cGMP signal in GloSensor control cells | shares compounds with hNpr1 antagonist | Potency, µM (highest dose often 57.6 µM), without a hit: top-dose activity change, negative = inhibition, hits mostly inhibitors | AID 1347051 | HEK293 GloSensor cGMP, SNP-stimulated, luminescence | 69% of 1,400 active; calls by dose curve; further: on the % scale 0 is the no-effect control and ±100 the full control effect; nearly all actives have a fitted effect of over 70% in size
* marks the source's active call; other numbers are inactive results; i = inactive; ? = inconclusive; / = not tested or not shown; ! = not confirmed by another sample; [ ] = another dose, or the depositor's remark. A selection: hits, their analogues and other compounds. The true share with any hit is near 10%. Unless noted, the call rests on the fitted dose curve; in most records, active means well fitted curve in the direction sought with a large enough effect; inconclusive means small, poorly fitted or top-dose-only effect, or another doubt; inactive means no such curve, though single readings can be large; an effect the other way counts as inactive or inconclusive. Potency means the concentration at half of the fitted maximal effect.

SMILES	GPT2 inhibitor	hNpr1 antagonist	HEK293 tox	Luciferase inh	3T3 cytotox	Npr1 antag conf	Npr2 selectivity	FLuc inh counter	GloSensor ctrl
COc1ccc(-n2c(=O)c3c(n2Cc2ccccc2)CN(C(=O)C2CCC(OC)CC2)CC3)cc1 (stereo not given)	i	1%	-6%	i	?	/	/	/	/
Cc1nn2c(c1-c1ccccc1Oc1ccccc1)N(C(=O)c1ccc(F)cc1)CCC2	1%[88.5 µM]	-8%[70.6 µM]	?	i	?	/	/	/	/
O=S(=O)(Cc1ccccc1F)N1CCCC(Cc2noc(C3CC3)n2)C1 (stereo not given)	i	-10%	-25%	i	-32%	/	/	/	/
O=C(NC1CC1)c1cc(-c2ccccc2F)cc2c1OCCN2Cc1cccnc1	-4%[88.5 µM]	-29%[70.6 µM]	100µM*	i	89µM*	?	?	2%[86.2 µM]	8%[86.2 µM]
COc1ccccc1NC(=O)Cn1c(N2CCc3ccccc3C2)nc(C)cc1=O	i	-23%	?	i	?	-23%	-14%	-3%	-10%
COCC1CN(C2CCC2)CC12CCN(C(=O)NCCc1ccccc1)CC2 (stereo not given)	i	-23%	?	i	?	-13%	-15%	4%	-11%
COc1ccccc1-c1ccc(CN2CCCC(c3nc4ccc(C)cc4c(=O)[nH]3)C2)cc1 (stereo not given)	-15%	?	18µM*	i	28µM*!	?	?	2%	?
COc1ccc(C2Cn3nnc(C(=O)N4CCN(C(=O)c5cccc(F)c5)CC4)c3CO2)cc1 (stereo not given)	i	?	?	i	?	22µM*	22µM*	-1%	22µM*
O=C(Nc1ccc(Cl)cc1Cl)c1c[nH]c2cccnc12	i	/	?	/	?	21µM*	14µM*	0.96µM*	?
COc1ccc(N2CCN(c3nc(C(=O)NCc4ccc(C)cc4)cs3)CC2)cc1	-19%	4.5µM*	28µM*	i	-22%	7.7µM*	11µM*	1%	8.6µM*
COc1ccc(CN2C(=O)[C@@H]3C[C@@H](CN3C3CCC3)Oc3ccccc32)cc1	i	?	?	i	32µM*	-27%[86.2 µM]	?	-19%[86.2 µM]	0%[86.2 µM]
CCCc1cc(CN(C)c2nc(CCN)nc3sc(C)c(C)c23)[nH]n1	1%	-24%	35µM*	i	?	-25%	?	6%	2%
c1ccc2c(Cc3nnc([C@H]4CCN(C5CCCCC5)C4)o3)c[nH]c2c1	2%[88.5 µM]	-3%[70.6 µM]	?	i	-27%[138 µM]	/	/	/	/
C[C@@H]1CC[C@]2(C(=O)O)CC[C@]3(C)C(=CCC4[C@@]5(C)C[C@@H](O)[C@H](O)[C@@](C)(CO)C5CC[C@]43C)C2[C@]1(C)O (stereo not given in full)	i	/	/	/	/	/	/	/	/
O=C1COCC2(CN1)CN(c1ccc(Oc3ccccc3)cc1)C2	3%[88.5 µM]	7.1µM*	?	i	?	11µM*	9.9µM*	-4%[86.2 µM]	9.9µM*
Cc1cccc(NC(=O)Cn2c(=O)n(-c3ccccc3)c(=O)c3c2cc(C)n3C)c1	1%	6%	0%	i	i	/	/	/	/
O=C(N1CCC(n2cc(-c3nc(-c4ccccc4)no3)nn2)CC1)C1(c2ccccc2)CC1	i	13µM*	32µM*	i	?	24µM*	27µM*	-19%	24µM*
Cc1ccc(NC(=O)CN2C(=O)NC(c3ccc(Cl)cc3)C3=C2COC3=O)c(Cl)c1 (stereo not given)	0%	?	45µM*	i	?	?	-28%	4%	-20%
CC(=O)NC1CCN(c2ccc3nnc(-c4ccccc4)n3n2)CC1	/	/	-11%[172 µM]	/	-27%[138 µM]	/	/	/	/
O=C(N[C@H]1CO[C@H]2[C@@H]1OC[C@@H]2Nc1nccc(-c2ccco2)n1)c1ccco1	-13%[88.5 µM]	-8%[70.6 µM]	?	i	-23%[138 µM]	/	/	/	/
Cc1noc([C@@H](C)NC(=O)C2CCCCC2)c1C(=O)O	-11%[88.5 µM]	1%[70.6 µM]	i	i	i	/	/	/	/
O=C(NCCc1cnc[nH]1)C1CC(=O)N(c2n[nH]c3ccccc23)C1 (stereo not given)	-3%	1%	3%	i	i	/	/	/	/
CC(C)(CC(=O)O)CC(=O)N[C@H]1C[C@H]2C(=O)Nc3ccccc3C(=O)N2C1	-2%[88.5 µM]	-4%[70.6 µM]	-13%[172 µM]	i	-25%[174 µM]	/	/	/	/
O=C(COc1ccccc1)N1CCN(C(=O)c2nnn3c2COC(c2ccc(Cl)cc2)C3)CC1 (stereo not given)	i	11µM*	25µM*	i	?	22µM*	22µM*	-1%	19µM*
CN(Cc1ccncc1)Cc1ccc(-c2ccccc2)cc1	-19%[88.5 µM]	?	71µM*	i	?	22µM*	28µM*	-3%[86.2 µM]	18µM*
O=C(NC1CCCCCC1)c1ccc2oc(-c3ccnc(Cl)c3)nc2c1	-7%	/	?	/	-20%	/	/	/	/
COc1ccc(S(=O)(=O)N2CCc3c(C(=O)NCc4cccc(F)c4)cccc32)cc1	-22%	?	?	i	-25%	?	?	-13%	?
